Our source for the Potency values is PubChem BioAssay (NCATS).

Molecules are shown by their SMILES. Calls of active or inactive are those of the source.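 Rule for the calls: active = compounds whose dose series gives a full or clear partial fitted curve of increased nuclear translocation; inconclusive = weak partial curve or effect only at the top dose; inactive = no dose-dependent translocation response.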 Some results are limits rather than exact numbers.
Potency is the fitted concentration of half-maximal effect.

Chain of Glucocorticoid receptor (Homo sapiens) (P04150 whole entry, looked up): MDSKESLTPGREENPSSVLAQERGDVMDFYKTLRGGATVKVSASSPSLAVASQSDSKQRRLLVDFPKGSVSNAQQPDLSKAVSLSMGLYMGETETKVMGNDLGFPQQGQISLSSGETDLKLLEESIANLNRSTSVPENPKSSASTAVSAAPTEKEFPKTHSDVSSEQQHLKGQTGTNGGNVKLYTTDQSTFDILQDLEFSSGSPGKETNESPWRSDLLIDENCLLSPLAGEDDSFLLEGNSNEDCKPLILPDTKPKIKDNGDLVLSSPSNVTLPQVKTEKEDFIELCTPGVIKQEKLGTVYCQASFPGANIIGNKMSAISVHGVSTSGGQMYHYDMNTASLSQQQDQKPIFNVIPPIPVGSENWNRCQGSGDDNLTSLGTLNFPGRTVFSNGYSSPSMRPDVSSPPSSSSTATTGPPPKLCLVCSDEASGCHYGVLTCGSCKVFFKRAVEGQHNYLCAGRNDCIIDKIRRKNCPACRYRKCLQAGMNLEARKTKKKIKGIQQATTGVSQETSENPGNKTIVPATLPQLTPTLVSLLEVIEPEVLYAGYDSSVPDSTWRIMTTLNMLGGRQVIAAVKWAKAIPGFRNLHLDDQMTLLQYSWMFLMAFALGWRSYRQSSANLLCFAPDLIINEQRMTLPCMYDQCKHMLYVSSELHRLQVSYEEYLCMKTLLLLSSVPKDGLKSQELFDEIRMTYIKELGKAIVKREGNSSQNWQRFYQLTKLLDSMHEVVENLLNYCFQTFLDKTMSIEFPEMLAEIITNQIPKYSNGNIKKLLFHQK

The experiment has as its target Glucocorticoid receptor (Homo sapiens) (UniProt P04150). Description: GR-GFP Redistribution (AID 450). Particulars: U2OS GR-GFP nuclear translocation, laser cytometry, 2 h; series mostly up to 20.6 µM.
As for `Cn1c(NCc2cccnc2)nc2c1c(=O)n(Cc1ccccc1F)c(=O)n2C`, the Potency was > 20.6 µM (inactive).
Turning to `N#Cc1nc(COc2ccccc2F)oc1NCCCn1ccnc1`, the Potency was > 20.6 µM (inactive).
Then `Cc1occc1C(=O)OCC(=O)Nc1ccc(F)cc1`, with > 20.6 µM (inactive).
Under `CCOC(=O)CNS(=O)(=O)c1cc(-c2nn(C)c(=O)c3ccccc23)ccc1C` stands > 20.6 µM (inactive); under `CC1(C)CC(=O)C=C(NCCO)C1`, > 20.6 µM (inactive); under `O=c1oc2c(CN3CCCCC3)c(O)ccc2c2c1CCCCC2`, > 20.6 µM (inactive).
Take `COc1cccc(C2C(C(=O)c3cc4ccccc4o3)=C(O)C(=O)N2CCN(C)C)c1OC` (stereo not given): the Potency is > 20.6 µM (inactive).
Then `c1ccc(-c2nc(NCC3CCCO3)c3ccccc3n2)nc1` (stereo not given), with > 20.6 µM (inactive); and `O=C(CSc1nnc(-c2ccccc2)c(-c2ccccc2)n1)N1CCOCC1`, with > 20.6 µM (inactive); and `O=C(NCCO)C1(c2ccccc2)CCCC1`, with > 20.6 µM (inactive).
Under `Cc1ccc(N(CC(O)CN(C)C)S(=O)(=O)c2ccccc2)cc1` (stereo not given) stands > 20.6 µM (inactive); under `Cc1cc(C)n(C(=O)CN2C(=O)CCC2=O)n1`, > 20.6 µM (inactive).
Then `COc1cccc(C2/C(=C(/O)c3cnn(-c4ccccc4)c3C)C(=O)C(=O)N2CCN(C)C)c1` (stereo not given), with > 20.6 µM (inactive); and `Nc1ccc2c3c(cccc13)CC2`, with 3.98 µM (active); and `CC(O)CNc1nc2c(c(=O)n(C)c(=O)n2C)n1Cc1cccc(C(F)(F)F)c1` (stereo not given), with > 20.6 µM (inactive).
Turning to `S=c1[nH]nc(-c2ccccc2)n1Cc1ccccc1`, the Potency is > 20.6 µM (inactive).
Then `CCCCC(CCC(=O)Nc1ccc(C(=O)OCC)cc1)C(=O)O` (stereo not given), with > 20.6 µM (inactive); and `N#C/C(=C\c1c(N2CCC(C(N)=O)CC2)nc2ccccn2c1=O)S(=O)(=O)c1ccccc1`, with > 20.6 µM (inactive).
As to `Cc1nnc2n(-c3ccccc3)c(=O)c3c4c(sc3n12)COC(C)(C)C4`, the Potency was > 20.6 µM (inactive).
As to `Clc1ccc(-n2ncc3c(NCCCn4ccnc4)ncnc32)cc1`, the Potency was > 20.6 µM (inactive).
Under `CCOC(=O)CSc1nc(C)c(C(C)=O)cc1C#N` stands > 20.6 µM (inactive); under `Cc1cc(=O)oc2c(CN3CCN(C)CC3)c(O)c(Cl)cc12`, > 20.6 µM (inactive); under `COC(=O)c1[nH]c(C)c(/C(O)=C2\C(=O)C(=O)N(CCN3CCOCC3)C2c2cccnc2)c1C` (stereo not given), > 20.6 µM (inactive).
Then `CCOc1ccc2nc(NC(NC(C)=O)(C(=O)OC)C(F)(F)F)sc2c1` (stereo not given), with > 20.6 µM (inactive).
With `COc1ccc(C(C)=O)cc1CSCCC(=O)O`, the Potency was > 20.6 µM (inactive).
As for `CCC(c1c(C)n(C)n(-c2ccccc2)c1=O)c1c(C)n(C)n(-c2ccccc2)c1=O`, the Potency was > 20.6 µM (inactive).
Consider `CCCCOc1ccccc1/C=c1/sc2nc(-c3oc4ccccc4c3C)nn2c1=O`, for which the Potency is > 20.6 µM (inactive).
As to `COc1ccc(OC)c(N=C(C)C2=C(O)COC2=O)c1`, the Potency was > 20.6 µM (inactive).
`CCCCCSc1nc(O)cc(=O)[nH]1`: the Potency is > 20.6 µM (inactive).
In the case of `Cn1c(-n2c(-c3ccco3)nc3ccccc3c2=O)nc2ccccc21`, the Potency was > 20.6 µM (inactive).
With `CCOc1ccccc1C(=O)NCCCCCC(=O)O`, the Potency is > 20.6 µM (inactive).
Under `COc1cccc(C(=O)N2CCN(Cc3ccccn3)CC2)c1OC` stands > 20.6 µM (inactive); under `CC(C)Cc1nc(N2CCOCC2)c(C#N)c2c1COC(C)(C)C2`, > 20.6 µM (inactive); under `c1ccc2c(c1)[nH]c1c(N3CCSCC3)ncnc12`, > 20.6 µM (inactive).
Then `COC(=O)COc1ccc(Oc2nc(SC)nc(N(C)C)n2)nn1`, with > 20.6 µM (inactive); and `Cc1cc(=O)oc(C)c1C(=O)NCC1CCCO1` (stereo not given), with > 20.6 µM (inactive).
Under `Cc1ccc2cc(CN(C(=O)c3ccco3)c3ccccc3)c(=O)[nH]c2c1` stands > 20.6 µM (inactive).
Consider `Fc1ccc(OCCOCCNCC2CCCO2)cc1` (stereo not given), for which the Potency was > 20.6 µM (inactive).
On to `CCN1C(=O)CC(N2CCN(c3ccc(OC)cc3)CC2)C1=O` (stereo not given), for which the Potency is > 20.6 µM (inactive).
Under `Cc1cc(=O)[nH]c(COc2ccccc2)n1` stands > 20.6 µM (inactive).
